The results in this text go back to ChEMBL document CHEMBL4513216, “Probing the Open Global Health Chemical Diversity Library for Multistage-Active Starting Points for Next-Generation Antimalarials” (ACS Infect Dis, 2020).

The structures appear in SMILES notation. Screen size: about 68,000 compounds; about 2,700 (4%) showed an effect of 50% or more. Shown is part of a subset that was picked to be rich in strong results.

The test has as its system Plasmodium berghei. Kind of test: Screen against P. berghei liver stage (PbLuc), transformed with Luciferase, at 2uM. Type of test: functional, HepG2. To be noted: tested at 2 uM.
On to `CC(C)(C(=O)N1CCCC(OCc2cccnc2)C1)n1cccc1` (stereo unspecified), for which the INHIBITION turned out to be 27.81%.
Under `Cc1ccc(N(C)Cc2nnnn2C2CC2)c(C)c1` stands -11.28%; under `CC(C)Oc1ccc(CN)c(C(F)(F)F)c1`, 28.94%; under `O=C(N1CCCC(n2cncn2)C1)C1(c2ccc(Cl)cc2)CCC1` (stereo unspecified), 45.83%.
Under `CC(C)=CCCC(C)CN1CCC(n2cc(C(C)(C)O)nn2)CC1` (stereo unspecified) stands 15.27%; under `NC(=O)c1cccc2nc([C@H]3CCN(Cc4ccccn4)C3)[nH]c12`, 50.72%; under `CCC(C)C(=O)N(C)Cc1cc(F)ccc1N1CCC(OC)CC1` (stereo unspecified), 15.56%.
As for `CC(C)c1nc2c(n1C)CCN(CC(=O)Nc1ccnn1C(C)C)C2`, the figure is -42.83%; as for `CN(C)C(=O)c1cccnc1SCc1ccccc1Cl`, 17.31%; as for `CC(C)CCN1C[C@@H]2C[C@H](C(=O)Nc3ccccc3)[C@H](C1)O2`, 73.15%.
In the case of `CC(NC(=O)CCCn1cnc2ccccc2c1=O)c1ncn[nH]1` (stereo unspecified), the INHIBITION was 22.27%.
Under `CCc1cc(NC(=O)C2CCCN(C(=O)NCC(C)C)C2)[nH]n1` (stereo unspecified) stands 6.62%; under `O=S(=O)(CC1CC1)c1ncc(CN2CCSCC2)n1CC1CCCO1` (stereo unspecified), 65.76%.
For the compound `CCNc1nc2cn(-c3ccc(C)c(C)c3)c(=O)c-2c[nH]1`, the INHIBITION is recorded as -5.34%.
As for `CN(Cc1nc(-c2ccco2)no1)C1CCCN(c2cccnn2)C1` (stereo unspecified), the figure is 22.1%.
Under `CCC(C)n1cnc(S(=O)(=O)N(C)C)c1` (stereo unspecified) stands -15.03%; under `Cc1ccc(CN2C[C@H]3CN(Cc4ccccc4Cl)CCN3C2=O)cc1`, 40.83%.
Regarding `CC(C)NC(=O)C1CCc2nnc(CNC(=O)c3cccnc3)n21` (stereo unspecified), the INHIBITION was 37.62%.
Under `O=S(=O)(C1CC1)N1CCCn2nnc(Cn3cccc3)c2C1` stands 23.81%.
As for `CCNC(=O)[C@@H]1C[C@H](N)CN1C1CCN(c2ccccc2OC)CC1`, the figure is 23.64%; as for `CNC(=O)[C@@H](c1ccccc1OC)N1CCC[C@H]1C(=O)N1CCC1`, -20.89%; as for `Cc1nc(CN(Cc2ccccc2F)C2CCC2)no1`, -3.11%.
With `COc1ccc(C)cc1CN(Cc1ncc(C)o1)C1CCN(C)C1` (stereo unspecified), the INHIBITION was -5.79%.
As for `CC1CN(c2ncnc3sccc23)CCN1c1nccs1` (stereo unspecified), the figure is 38.01%.
In the case of `O=C(CCNc1ncccn1)NCc1csc(Br)c1`, the INHIBITION was 33.47%.
Under `Cc1ccc(CN2CCOC3(COCCN(C(C)C)C3)C2)s1` (stereo unspecified) stands -9.22%.
Consider `CCc1csc(CNc2nc3c(s2)c(C)nn3C)n1`, for which the INHIBITION was 28.14%.
As for `CCCc1nc(C[S+]([O-])Cc2cn3cccc(C)c3n2)no1` (stereo unspecified), the figure is 16.37%.
As for `CCC1=N[C@@]2(CC[C@@H]3CN(CC4CC4)C[C@@H]32)C(=O)N1`, the figure is -26.61%; as for `CC(C)N1CCN(C(=O)Cc2csc(-c3ccco3)n2)CC1`, 28.18%; as for `CC(Nc1ncnc2c1CCNC2)c1ccc2c(c1)CCCC2` (stereo unspecified), 48.21%.
As for `Cc1csc(N2CCN(C(=O)c3c(C)oc(C)c3C)CC2)n1`, the figure is 58.52%; as for `CC(=O)N1N=C(c2ccccc2)OC1C(=O)NCCc1ccc(O)cc1` (stereo unspecified), 26.64%.
Regarding `COC(=O)[C@H](C)NC(=O)Cn1ccc2ccc(F)cc21`, the INHIBITION is listed as 0.08%.
As for `Cc1cc(C2CCC2)nc(N2CC(n3cccn3)C2)n1`, the INHIBITION came out at 52.6%.
For `CC(C)n1cnnc1CNC(=O)CCCOc1ccccc1F`, the INHIBITION is listed as 18.74%.
As for `CCn1c(CC2CCN(S(=O)(=O)c3cccc(C)c3)CC2)nn(C)c1=O`, the figure is 38.96%.
As for `O=C(NCCc1cc2nc(-c3ccncc3)ccn2n1)C1CCOCC1`, the figure is 9.9%; as for `CC(=O)N(C)c1nc(Cn2nnnc2C2CCCC2)cs1`, -26.07%.
Regarding `CCCc1cc(NC2CCc3nc(C(C)C)nn3C2)n2ncnc2n1` (stereo unspecified), the INHIBITION is recorded as -43.09%.
Consider `Cc1noc(C)c1-c1cnc(CC2CCN(C(=O)c3cc[nH]n3)C2)cn1` (stereo unspecified), for which the INHIBITION came to -26.24%.
Under `CNc1nc(N2CCC3(CCCNC3=O)C2)nc2c1CCC2` (stereo unspecified) stands 56.49%.
As for `Cc1ccc(C(=O)N2CCC3(CCC(=O)N(CC(C)O)C3)CC2)c(O)c1` (stereo unspecified), the figure is -0.85%; as for `Cc1cc(C(=O)NCc2c(C)nn(C)c2C)nc(N2CCCC2)n1`, -70.38%.
As for `Cc1ccc(CN2CC[C@H](O)[C@@H](n3ccc(=O)[nH]c3=O)CC2)cc1`, the figure is 29.89%.
Turning to `N#Cc1csc(CNCCOc2ccc(Cl)cn2)c1`, the INHIBITION amounted to 10.91%.
As for `CCn1cncc1-c1nc2c([nH]1)CC(C)(C)CNC2=O`, the figure is 50.61%.
For `O=C(CC1=CCCCC1)N1CCC(Cn2cc(CCO)nn2)CC1`, the INHIBITION was determined as -8.21%.
As for `CCN(CC)C(=O)c1ccc(CNc2ncc(C#N)cc2Cl)cc1`, the figure is 27.52%; as for `CCc1nnc2n1CCN(C(=O)CN(CC)CC)C2`, 58.05%.
Under `Cc1nc(C)n(CC2CCCCN2CC(=O)NC(C2CC2)C2CC2)n1` (stereo unspecified) stands 17.75%; under `CCn1cc(CN2CCCN(C(=O)c3cccn3C)CC2)cn1`, 19.18%; under `Cn1c(=O)c2c(n3ncnc13)NC(=O)CC2c1cccc(F)c1` (stereo unspecified), 5.31%.
As for `CCS(=O)(=O)c1ccc2oc([C@H]3CCN(Cc4cccnc4)C3)nc2c1`, the figure is 16.12%; as for `CC1CCCCN1C(=O)c1ccn(COc2ccc(F)cc2)n1` (stereo unspecified), -12.84%.
Take `CCC1CN(Cc2nnc(C3CC3)o2)CCN1CCOC` (stereo unspecified): the INHIBITION was 66.64%.
As for `COc1ccc(Cn2cc(C(=O)N(C)Cc3cnccn3)nn2)cc1`, the figure is -21.09%; as for `CC(C)COCC1CN(Cc2ccoc2)Cc2ncn(C)c21` (stereo unspecified), -13.32%.
Under `COCC(=O)N1CCC2(CC1)COC(COCc1ccccn1)C2` (stereo unspecified) stands 37.41%; under `COc1ccccc1OCC(=O)N1C[C@@H]2CN(C)CCO[C@@H]2C1`, 32.04%.
Under `CN(CCO)CC1COCCN1C(=O)CCC1CCCC1` (stereo unspecified) stands 69.06%.
For `Cc1ccccc1CN(CCN(C)C)Cc1ccccc1C(=O)O`, the INHIBITION is 4.12%.
Take `Cc1csc(NC(=O)CN2CCc3c(nc(C4CC4)n3C)C2)n1`: the INHIBITION is recorded as -1.02%.
As for `COc1ccnc(N2CCN(C(=O)c3csc(C)n3)CC2)n1`, the figure is -2.99%; as for `CN(C(=O)c1ncn2c1CN(C)S(=O)(=O)c1ccccc1-2)C1CC1`, 60%.
Take `CC(C)NC1CCc2[nH]c(=O)ccc2C1` (stereo unspecified): the INHIBITION is listed as -13.79%.
As for `CN(CC(=O)Nc1ccccc1)C(=O)CN(C)c1ccc(Cl)cn1`, the figure is -35.22%.
Regarding `Cn1cnc2c1CCN(Cc1cccc(OCC(N)=O)c1)C2`, the INHIBITION was 3.9%.
Regarding `CN(C(=O)c1cccc(C#N)c1)c1nnc(C2CCOC2)s1` (stereo unspecified), the INHIBITION is given as 53.95%.
As for `CC(C)COC(C)C(=O)N1CCCCCC1` (stereo unspecified), the figure is 7.46%.
As for `Cc1nc(CC(C)C)sc1C(=O)N1CCC1`, the figure is 11.18%; as for `Cn1nnc2cc(C(=O)NS(=O)(=O)c3ccc(F)cc3)ccc21`, 28.72%; as for `COc1ccccc1OC1CCN(C(=O)CCCn2ccnc2)CC1`, 29.9%.
As for `O=C(N[C@@H]1CCC[C@@H](N2CCCC2)[C@@H]1O)c1cc2ccccc2[nH]1`, the figure is 14.49%; as for `O=C1C(NS(=O)(=O)c2cccc(F)c2)CCN1Cc1ccccc1` (stereo unspecified), 54.29%; as for `Cc1nn(C)c(C)c1CN(C)S(=O)(=O)c1c(C)n[nH]c1C`, 16.49%.
With `COCCCN1CCCN(C(C)C(=O)Nc2cccc(I)c2)CC1` (stereo unspecified), the INHIBITION was determined as 42.76%.
Under `CCc1nc(CN2CCCN(c3ncnc4ccsc34)CC2)no1` stands 80%; under `O=C(c1c(F)cc(Br)cc1F)N1CCc2cnccc21`, -62.99%.
Consider `COc1ccnc(N2CCC(=O)N(CC3CC3)C(C(C)C)C2)n1` (stereo unspecified), for which the INHIBITION is on record as -61.87%.
Under `Cc1nc(C)n(CC2CCCCN2CCC(=O)Nc2cc(C)on2)n1` (stereo unspecified) stands -14.71%; under `CSc1ccccc1NC(=O)C1CSc2ncc(C)c(=O)n2C1` (stereo unspecified), -35.92%.
Under `CCOc1ccccc1OC1CCN(C(=O)c2cnns2)CC1` stands 73.34%; under `CN(Cc1ccoc1)C(=O)CN1C(=O)OC(C)(C)C1=O`, 0.85%; under `COc1cccc(-c2noc(-c3ccc(NCC4CC4)nc3)n2)c1OC`, -57.64%.
As for `Cc1cc(N2CCC(O)(CN(C)C(=O)CCCN)C2)c2cnccc2n1` (stereo unspecified), the figure is -14.93%; as for `CCN(CC)C(=O)c1ccc(COc2ccccc2C#N)o1`, 9.54%; as for `CC(C)(C)c1n[nH]c(C2CN(C(=O)CCC3CC3)CCO2)n1` (stereo unspecified), 60.31%.
With `CCn1nc(C(=O)N2CCNCC2C(=O)Nc2ccc(C)nc2)cc1C` (stereo unspecified), the INHIBITION amounted to 3.82%.
Under `FC(F)(F)c1[nH]nc2c1CN(Cc1ccccc1)CC2` stands 57.77%; under `CCn1cc(CN2CCCN(C(=O)CCN3CCCC3=O)CC2)cn1`, -35.65%; under `O=C(N[C@H]1CN2CCC1CC2)c1cc(Cn2cnc3ccccc32)[nH]n1`, 48.93%.
Take `CN1CCCC2(CC1)CCN(C(=O)CCc1ccccc1F)CC2`: the INHIBITION stood at 50.59%.
As for `CCOC1CCN(CC(=O)Nc2oc(C)c3c(C)n[nH]c(=O)c23)CC1`, the figure is 52.52%; as for `CCn1ncc(NC(=O)c2cc(C3CC3)nc3c2c(C)nn3C)c1C`, 52.52%.
For `c1cc(CN2CCC(Cc3noc(C4CC4)n3)CC2)c2c(c1)OCO2`, the INHIBITION was 71.06%.
With `CC(C)S(=O)(=O)NCC1CCCN(C(=O)c2ccc(Cl)cc2)C1` (stereo unspecified), the INHIBITION is listed as 16.82%.
Consider `Cc1ccc(C(=O)N2C[C@H]3CNC[C@H]3C2)cn1`, for which the INHIBITION came to -53.62%.
As for `CN(Cc1ccsc1)C(=O)c1n[nH]c(N)c1-c1ccccc1`, the figure is 8.75%; as for `CCC(O)CNc1nccc(-c2ccc(C)nc2C)n1` (stereo unspecified), -23.27%.
Under `O=C1[C@@H]2CC[C@@H](CN(c3ncnc4ccsc34)C2)N1CC1CC1` stands 62.51%.
Under `Cc1cnc(Nc2cccc(C3CCCN3Cc3cn(C)nc3C)n2)s1` (stereo unspecified) stands -15.38%.
For the compound `Cc1ncccc1C(=O)Nc1ccc2ccn(CCN(C)C)c2c1`, the INHIBITION came to 10.23%.
As for `Cc1cc(C)n(C2CN(CC(O)COc3ccc(F)cc3)C2)n1` (stereo unspecified), the figure is 12.31%.
As for `Cc1noc(C)c1-c1cc(C2CCNCC2)ccn1`, the figure is -18.04%; as for `CCc1cn[nH]c1C1CCCN(C(=O)c2cc(C(C)C)on2)C1` (stereo unspecified), 22.34%.
